Sampled rows, rich in hits. Any-hit rate of the full collection: about 2.3%.
Mcl1 Bid PPI: disrupts binding of human Mcl-1 to Bid peptide. Q07820. TR-FRET Mcl-1/Bid-Dy647 peptide binding, 1536-well. inhibition, % at 21.7 µM. actives 0.97% (n = 220,000). AID 1021;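 active = compounds that cut the binding signal by more than half at the single screening dose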;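 also: His-tagged Mcl-1 with europium anti-His antibody binding Bid BH3 peptide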
Target sequence (Q07820 whole entry, looked up): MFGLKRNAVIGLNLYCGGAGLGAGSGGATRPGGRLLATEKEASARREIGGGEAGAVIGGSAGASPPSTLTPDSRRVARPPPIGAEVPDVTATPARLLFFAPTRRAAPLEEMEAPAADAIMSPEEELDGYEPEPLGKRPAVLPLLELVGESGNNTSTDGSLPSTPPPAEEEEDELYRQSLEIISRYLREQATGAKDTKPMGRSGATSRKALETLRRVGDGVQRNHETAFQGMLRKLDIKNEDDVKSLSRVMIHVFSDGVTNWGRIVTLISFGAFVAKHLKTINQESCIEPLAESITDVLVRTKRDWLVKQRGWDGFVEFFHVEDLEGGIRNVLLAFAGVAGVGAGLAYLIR
BCLXL inh: inhibitors of human Bcl-xL; Q07817; GST-Bcl-xL / FITC-Bim BH3 peptide fluorescence polarization; inhibition, % at 10.9 µM; actives 0.7% (n = 320,000); AID 2129;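 active = inhibition above the mean of all tested compounds plus 3 SD, cutoff set per campaign, cut at about 30% in these data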;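 also: inhibitors lower millipolarization by displacing the labeled peptide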
Target sequence (Q07817 whole entry, looked up): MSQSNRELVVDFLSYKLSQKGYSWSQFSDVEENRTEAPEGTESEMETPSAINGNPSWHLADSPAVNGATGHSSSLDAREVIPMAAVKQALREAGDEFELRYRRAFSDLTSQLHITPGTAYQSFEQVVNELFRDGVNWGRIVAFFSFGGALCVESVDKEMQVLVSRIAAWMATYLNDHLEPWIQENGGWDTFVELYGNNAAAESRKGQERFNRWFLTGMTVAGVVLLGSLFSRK
GLD-1 TGE inh: GLD-1-TGE RNA interaction inhibition (C. elegans). Q17339. purified GLD-1 + fluorescein TGE RNA, fluorescence polarization. inhibition, % at 5.96 µM. actives 0.44% (n = 320,000);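 active = percent inhibition above a per-plate cutoff, the plate mean of test compounds plus 3 SD, cut at about 30% in these data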
Mcl1-Noxa inh: disrupts binding of human Mcl-1 to Noxa peptide; Q07820; TR-FRET Mcl-1/Noxa peptide binding, 2 h; inhibition, % at 21.7 µM; actives 1.5% (n = 220,000);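 active = compounds that cut the protein-peptide binding signal by more than 50% relative to plate controls in a single-dose test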;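 also: His-tagged Mcl-1 with rhodamine Noxa BH3 peptide and terbium anti-His antibody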
Bim-Mcl-1: inhibitors of Bim-Mcl-1 interaction, human | actives 0.1% (n = 190,000) | Bead-based flow cytometry, Bim peptide-Mcl-1 binding | inhibition, % at 10 µM | Q07820; in the data active = inhibition above about 40%
MCL1-BIM inh: disrupts human MCL1 binding to BIM-BH3 peptide | actives 0.68% (n = 320,000) | inhibition, % at 10.9 µM | GST-MCL1 / FITC-Bim-BH3 fluorescence polarization;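 active = inhibition above the mean inhibition of all tested compounds plus 3 SD, set per campaign, cut at about 40% in these data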;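 also: higher means more loss of mP so more displacement of Bim peptide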
Each line names hits and unclear results; the compound was inactive in the other large screens.

N#CC1=C(N)NC(SCC(=O)Nc2ccc(Br)cc2)=C(C#N)C12CCCCC2	none
CSCCC(NS(=O)(=O)c1ccc(F)cc1)C(=O)NCc1ccc(S(N)(=O)=O)cc1 (stereo unspecified)	none (no result: Bim-Mcl-1)
C[C@H]1CC[C@@]2(O[C@@H](CCO)C[C@@H](O)[C@@H]2O)O1	none
CSc1nc(C)cc(OCCNS(=O)(=O)c2ccc(C)cc2)n1	none (no result: Mcl1 Bid PPI, Mcl1-Noxa inh, Bim-Mcl-1)
CC(=O)c1ccc(Oc2ccc(C(C)=O)cc2)cc1	Mcl1 Bid PPI 99
COc1cc(C(=O)OCn2nnc3ccccc3c2=O)cc(OC)c1OC	Mcl1 Bid PPI 62
COc1cc(CNc2ccc(O)cc2)cc(Br)c1OCc1ccccc1F	Mcl1 Bid PPI 95.4
CC(C)CCNC(=O)C(c1ccco1)N(CCCO)C(=O)Cn1nnc(-c2ccc(F)cc2)n1 (stereo unspecified)	none
CCn1c(=O)c(CCC(=O)N2CCOCC2)c(C)c2c(C)nn(-c3ccccc3)c21	none (no result: Mcl1 Bid PPI, Mcl1-Noxa inh, Bim-Mcl-1)
CC(C)NC(=O)CSc1nc2sccc2c(=O)n1-c1ccccc1	none (no result: Mcl1 Bid PPI, Mcl1-Noxa inh, Bim-Mcl-1)
COc1cc(/C=C(/C#N)c2nc3ccccc3[nH]2)ccc1OCC(=O)Nc1ccccc1C	Mcl1 Bid PPI 67.4
CC(=O)c1ccc(S(=O)(=O)Nc2ccc(-c3cn4c(n3)SCC4)cc2)cc1	Mcl1-Noxa inh 64.8
COc1ccc(NCc2cc(=O)oc3cc(NC(C)=O)ccc23)cc1	none (no result: Mcl1 Bid PPI, Mcl1-Noxa inh, Bim-Mcl-1)
Cc1[nH]nc(-c2ccc(OCc3cnn(-c4ccccc4)c3)cc2O)c1Oc1ccccc1F	Mcl1 Bid PPI 59.1
O=C(Nc1ccc(Cl)cc1F)C1CC1c1ccccc1 (stereo unspecified)	none (no result: Mcl1 Bid PPI, Mcl1-Noxa inh, Bim-Mcl-1)
O=C(/C=C/c1ccc(O)c(O)c1)c1ccc(S(=O)(=O)N2CCCCCC2)cc1	Mcl1-Noxa inh 64.9
Cc1nc(NC(=O)c2ccccc2)sc1-c1csc(Nc2ccc(C(=O)O)cc2)n1	Mcl1 Bid PPI 91.1, Mcl1-Noxa inh 90.4 (no result: BCLXL inh, GLD-1 TGE inh, Bim-Mcl-1, MCL1-BIM inh)
CCCc1cc(SCC(=O)Nc2c(C)n(C)n(-c3ccccc3)c2=O)n2c(nc3ccccc32)c1C#N	Mcl1 Bid PPI 66.1
NC(=O)c1nn(CC(=O)Nc2ccc3c(c2)OCO3)cc1[N+](=O)[O-]	Mcl1-Noxa inh 73.5
O=C(CN1C(=O)CSCC1=O)Nc1ccc2c(c1)OCO2	Mcl1-Noxa inh 53.1
CCOc1ccccc1NC(=O)C(OC(=O)c1cc(C)oc1C)c1ccccc1 (stereo unspecified)	none
COc1ccc(N=CC2=C(Nc3ccc(OC)cc3)c3c(C)nn(-c4ccccn4)c3CC2)cc1	BCLXL inh active, GLD-1 TGE inh active, MCL1-BIM inh active (no result: Mcl1 Bid PPI, Mcl1-Noxa inh, Bim-Mcl-1)
N#Cc1c2ccc(OCC(=O)NCc3ccco3)cc2n2ccccc12	none (no result: Mcl1 Bid PPI, Mcl1-Noxa inh, Bim-Mcl-1)
Cc1ccc(-n2cccc2/C=C2/C(=N)N3C(=NC2=O)SN=C3S(C)(=O)=O)cc1Cl	Mcl1 Bid PPI 97, Mcl1-Noxa inh 116
Cc1nnc(-c2cccc(Br)c2)c2cn(-c3ccccc3)nc12	none
Nn1c(SCC(=O)NC2CCCCC2)nnc1-c1ccccc1F	none (no result: Mcl1 Bid PPI, Mcl1-Noxa inh, Bim-Mcl-1)
CCC(=O)OC1(C)C(=O)C=C2C=C(c3ccsc3)OC=C2C1=O (stereo unspecified)	Mcl1-Noxa inh 67.8 (no result: Bim-Mcl-1)
CCN1C(=O)C(CC(=O)Nc2ccccc2)S/C1=N\c1ccccn1 (stereo unspecified)	none
CNc1ccc(Br)cc(C(=O)/C=C/c2cccc(OC)c2OC)c1=O	Mcl1-Noxa inh 69.6
COc1ccccc1-c1cc(C(=O)O)c2c(=O)n(C)c(=O)n(Cc3ccccc3)c2n1	none (no result: Mcl1 Bid PPI, Mcl1-Noxa inh, Bim-Mcl-1)
CCN(CC)CCOC(=O)c1ccc(N/C=C(/C#N)c2nc(-c3ccc4c(c3)OCO4)cs2)cc1	Mcl1 Bid PPI 63, Mcl1-Noxa inh 69 (no result: Bim-Mcl-1)
COc1cc(NC(=O)C2CCN(S(=O)(=O)c3ccc4c(c3)CC(C)N4C(C)=O)CC2)cc(OC)c1OC (stereo unspecified)	none (no result: Mcl1 Bid PPI, Mcl1-Noxa inh, Bim-Mcl-1)
CCOc1cc(NC(=O)c2ccco2)c(OCC)cc1NC(=O)CCc1ccccc1OC	none
Cc1ccc(-n2c3c(c(=O)[nH]c2=O)C(NS(=O)(=O)c2ccc(Cl)cc2)(C(F)(F)F)C(=O)N3)cc1 (stereo unspecified)	Mcl1-Noxa inh 54.5
CCOc1ccc(OCC(=O)Nc2ccc(S(=O)(=O)Nc3cc(C)nc(C)n3)cc2)cc1	Mcl1-Noxa inh 68
COc1cc(C=Nc2cccc(C)c2)c(O)c([N+](=O)[O-])c1	Bim-Mcl-1 53
COc1ccccc1NC(=O)CSc1nnc2ccc(-c3cccnc3)nn12	none
CC1C(=O)CCN(C(C)C)C1C (stereo unspecified)	Mcl1 Bid PPI 90
CCOC(=O)c1cc2occc2n1CC(=O)NC1CCCCC1C (stereo unspecified)	Mcl1 Bid PPI 98.6
CC1Cc2cc(/C(O)=C3/C(=O)C(=O)N(CCCn4ccnc4)C3c3cccc([N+](=O)[O-])c3)ccc2O1 (stereo unspecified)	none (no result: Mcl1 Bid PPI, Mcl1-Noxa inh, Bim-Mcl-1)
CC(C)c1cc(C(=O)N/N=C/c2c[nH]c3ccccc23)n[nH]1	none (no result: Bim-Mcl-1)
CC1(O)C(=O)C=C2C=C(C3CC3)OC=C2C1=O (stereo unspecified)	none (no result: Mcl1 Bid PPI, Mcl1-Noxa inh, Bim-Mcl-1)
COC(=O)c1ccc(N2NC(=O)/C(=C/c3ccc(-c4ccc(Cl)c(C(=O)O)c4)o3)C2=O)cc1	none (no result: BCLXL inh, GLD-1 TGE inh, MCL1-BIM inh)
COc1ccc(-n2cnnc2)cc1	none
CCCC(=O)Nc1cc(S(=O)(=O)N(CC)CC)ccc1Cl	none
CCCC(=O)NC(=S)Nc1ccc(N2CCOCC2)c(Cl)c1	none
CC(=O)OC1COC(N2CCc3cc(Br)c([N+](=O)[O-])cc32)C(OC(C)=O)C1OC(C)=O (stereo unspecified)	none
O=C(CSc1cccc2cccnc12)N/N=C/c1cccc(O)c1	none
CCOc1cnn(Cc2ccccc2)c(=O)c1SCc1ccccc1	Mcl1-Noxa inh 70.2
CN(C)c1ccc(/C=C(\C#N)C(=O)c2ccccc2)cc1	none (no result: Bim-Mcl-1)
COC(=O)c1cc(-c2ccc(C)o2)nc2ccccc12	Mcl1-Noxa inh 78
N#Cc1c2ccc(O)cc2n2ccccc12	BCLXL inh 45, MCL1-BIM inh 44
CCN(CC)C(=O)C1CCCN(c2ccc([N+](=O)[O-])cc2/C=N/NC(=O)c2cccc([N+](=O)[O-])c2)C1 (stereo unspecified)	Mcl1 Bid PPI 63
COc1cc(/C=N/N(C)c2ccccc2)ccc1O	Mcl1-Noxa inh 56.2
O=C(N/N=C/c1cccc(O)c1)c1ccc(NC(=O)c2cccc([N+](=O)[O-])c2)cc1	Mcl1-Noxa inh 60
O=C(N[C@@H](Cc1ccc(O)cc1)C(=O)O)C(c1ccccc1)c1ccccc1	none
CCCCn1c(N)c(S(=O)(=O)c2ccc(C)cc2)c2nc3ccccc3nc21	none
CCC(=O)NC1=C(NC(C)c2ccccc2)C(=O)c2ccccc2C1=O (stereo unspecified)	none
O=C(Cc1ccccc1[N+](=O)[O-])Nc1ccc2c(c1)OCO2	none
Cc1ccc([C@H]2C(C(=O)O)=C[C@@H](C(C)(C)C)N2S(=O)(=O)c2ccc(C)cc2)cc1	none (no result: Mcl1 Bid PPI, BCLXL inh, Mcl1-Noxa inh, Bim-Mcl-1, MCL1-BIM inh)
COc1ccccc1N1CCN(C(=O)C(C)N(c2ccc(C)cc2)S(C)(=O)=O)CC1 (stereo unspecified)	none

High-throughput results: PubChem BioAssay, several laboratories
